Rac1 wt modul: wildtype Rac1 GTP binding modulators, primary screen, biochemical, GST-Rac1 beads, flow cytometry, multiplex. AID 757, 2007. 190,000 compounds, 0.27% hits. Ras-related C3 botulinum toxin substrate 1 (Homo sapiens), P63000. fluorescent GTP binding; actives lie on both sides; 0 = cold GTP competed, 100 = untreated. GTP binding activity (% of control), % at 10 µM;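 active = GTP binding activity at least 20 points away from the 100% control level, either lower or higher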
Cdc42 wt: modulators of GTP binding to wildtype Cdc42, primary screen, biochemical, multiplex bead flow cytometry, Bodipy-GTP; GST-Cdc42 beads; actives lie on both sides; AID 761, 2007; percent activity (GTP binding), % at 10 µM; 190,000 compounds, 0.2% hits;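 active = percent activity GTP binding at least 20 points away from the 100% baseline, either down as inhibitor or up as activator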;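 note: median bead fluorescence of bound Bodipy-FL-GTP at 100 nM; 0% = excess unlabeled GTP control and 100% = no compound control; below 100% means less GTP binding so inhibitor and above means activator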
Target sequence (P60953 whole entry, looked up): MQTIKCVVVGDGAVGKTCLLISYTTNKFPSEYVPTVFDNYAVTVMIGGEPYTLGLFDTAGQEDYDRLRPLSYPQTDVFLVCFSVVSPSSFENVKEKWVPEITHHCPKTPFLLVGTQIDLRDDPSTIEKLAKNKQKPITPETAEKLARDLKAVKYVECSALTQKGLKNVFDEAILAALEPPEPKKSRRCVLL
Rac1 mut GTP: GTP binding modulators of activated mutant Rac1, primary screen, biochemical, bead-based flow cytometry, multiplex, fluorescent GTP; GST-Rac1 activated beads; actives lie on both sides; 100% means binding = to untreated wells; percent activity (GTP binding), % at 10 µM; 190,000 compounds, 0.11% hits; AID 764, 2007;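 active = GTP binding at least 20 percentage points away from the 100% baseline, in either direction, so actives lie on both sides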
Rab2 wt GTP: modulators of GTP binding to Rab2A wildtype, primary screen, biochemical, dog, bead-based flow cytometry, multiplex; Ras-related protein Rab-2A (Canis lupus familiaris), P61105; GST-Rab2 wt beads, Bodipy-GTP binding; GTP binding activity, % at 10 µM; 190,000 compounds, 0.19% hits; AID 760, 2007;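 active = GTP binding activity at least 20 points away from 100%, either lowered or raised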;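 note: 0% = beads with excess unlabeled GTP and 100% = no-compound control corrected for plate trend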
Rab7 wt GTP bind: modulators of GTP binding to Rab7, primary screen, biochemical, wildtype, multiplex bead flow cytometry; 190,000 compounds, 0.055% hits; Rab7 GTPase wild type (dog), Bodipy-FL-GTP binding; GTP binding activity (percent of control), % at 10 µM; GST-Rab7 beads, fluorescent GTP binding; actives lie on both sides; untreated = 100%, excess cold GTP = 0%;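 active = fluorescent GTP binding to Rab7 beads changed by at least 20 points from the 100% baseline, either direction, mostly lower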;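 note: median green fluorescence of bound Bodipy-FL-GTP per Rab7 bead population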
HRas wt GTP: modulators of GTP binding to HRas wildtype, primary screen, biochemical, bead-based flow cytometry, multiplex; GTPase HRas (Homo sapiens), P01112; GST-Ras wt beads, Bodipy-FL-GTP binding; actives lie on both sides; GTP binding activity, % at 10 µM; 190,000 compounds, 0.14% hits;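 active = GTP binding activity at least 20% away from the 100% baseline, either lowered as inhibitor or raised as activator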;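 note: 0% = unlabeled GTP competition control and 100% = no-compound control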
Target sequence (P01112 whole entry, looked up): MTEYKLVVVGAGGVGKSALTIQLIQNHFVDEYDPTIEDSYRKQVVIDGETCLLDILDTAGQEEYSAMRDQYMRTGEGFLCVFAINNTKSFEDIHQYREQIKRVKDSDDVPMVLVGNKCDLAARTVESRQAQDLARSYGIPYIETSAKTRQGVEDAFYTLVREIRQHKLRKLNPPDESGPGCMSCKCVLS
Starred values were filed as active, the others as inactive; [ ] = remark or other dose. This is a sample that favours compounds with a hit; in the whole collection about 0.38% have one here.

SMILES	Rac1 wt modul	Cdc42 wt	Rac1 mut GTP	Rab2 wt GTP	Rab7 wt GTP bind	HRas wt GTP
Cc1ccc(NC(=O)C(C)NS(=O)(=O)c2ccc(F)cc2)cc1C (stereo unspecified)	113	104	101	105	111	103
COC(=O)c1c(N2C(=O)[C@H]3[C@@H](C2=O)[C@]2(C(=O)Nc4c2ccc(C)c4C)N2CCC[C@@H]32)sc(C)c1C	124*[activator]	110	114	129*[activator]	131*[activator]	123*[activator]
COC(=O)c1ccc(/C=N/Nc2nc(-c3ccc(Cl)cc3Cl)cs2)cc1	130*[activator]	127*[activator]	119	123*[activator]	124*[activator]	121*[activator]
O=C(NCCc1c[nH]c2ccccc12)c1cccc(S(=O)(=O)Nc2ccccc2Cl)c1	80	93	89	79*	88	83
COC(=O)c1c(N2C(=O)[C@H]3[C@@H](C2=O)[C@]2(C(=O)Nc4c(C)cc(C)cc42)N2CCC[C@@H]32)sc(C)c1C	115	111	107	126*[activator]	121*[activator]	120*[activator]
Cc1ccc2nc3ccc(N4CCCC4)nn3c(=O)c2c1	106	107	100	106	103	104
CCN(CC)S(=O)(=O)c1cc(NC(=O)CSc2nc3c(cc2C#N)C(=O)CC(C)(C)C3)ccc1C	98	100	96	94	95	95
Cc1cccc(/C=N/N(CCO)C2=NS(=O)(=O)c3ccccc32)c1	68*	82	84	81	92	80
CCOc1ccc2nc(SCC(=O)N3c4ccccc4Sc4ccccc43)c(C#N)cc2c1	105	100	100	100	102	102
COc1ccc(/C=N/NC(=O)c2ccco2)cc1Cn1nc(C)c([N+](=O)[O-])c1C	95	96	94	98	97	96
CS(=O)(=O)c1ccc(C(=O)OCc2nnc(-c3ccccc3)o2)cc1[N+](=O)[O-]	89	76*	74*	85	100	87
O=C(COC(=O)CCc1ccc(S(=O)(=O)N2CCOCC2)cc1)NC(=O)NC1CCCCC1	100	96	95	96	94	95
COc1cccc(NC(=O)NCCCN2CCN(c3ccc(F)cc3)CC2)c1	99	100	100	98	76*	98
COc1cccc(-n2c(SCC(=O)NCCC3=CCCCC3)nc3n[nH]c(C)c3c2=N)c1	88	75*	89	76*	87	73*
N#C/C(=C\c1ccc(-c2ccc(C(=O)O)cc2)o1)c1nc2ccccc2[nH]1	71*	78*	80	77*	87	80
COc1ccc2o/c(=N/NC(=O)c3cccs3)c(C(N)=O)cc2c1	57*	60*	80	61*	91	61*
CC(Sc1nnc(NC2CCCCC2)s1)C(=O)Nc1ccc2c(c1)C(=O)c1ccccc1C2=O (stereo unspecified)	75*	89	88	77*	84	82
CN(C)c1cccc2c(/C=N/O)ccc(N(C)C)c12	94	95	93	98	96	95
CCOC(=O)c1c(NC(=O)C(=O)N/N=C/c2ccc(O)c(OC)c2)sc2c1CCCCC2	104	61*	98	94	98	98
CC1(c2ccc(Cl)cc2)NC(=O)CS1 (stereo unspecified)	102	94	95	95	97	96
CCOc1ccc(S(=O)(=O)Nc2ccc(O)c(Sc3ncn[nH]3)c2)cc1	101	98	97	99	99	99
COc1ccc(C2=NN(CN3C(=O)C(=O)c4ccccc43)C(c3ccc(OC)cc3)C2)cc1 (stereo unspecified)	102	96	100	95	91	95
CC1CCN(CCNC(=S)Nc2ccc(Cl)cc2)CC1	102	99	100	99	95	98
COC(=O)c1c(N2C(=O)[C@H]3[C@@H](C2=O)[C@]2(C(=O)Nc4ccccc42)N2CCC[C@@H]32)sc(C)c1C	103	99	95	102	112	100
O=C(CNC(=O)Cc1ccccc1)N=Nc1c(O)n(Cc2ccc3c(c2)OCO3)c2ccccc12	78*	90	88	78*	90	84
SMILES	Rac1 wt modul	Cdc42 wt	Rac1 mut GTP	Rab2 wt GTP	Rab7 wt GTP bind	HRas wt GTP
COc1cc(/C=N/NC(=O)Nc2cccc3nsnc23)cc(OC)c1OC	76*	56*	75*	59*	80	58*
O=C(COc1ncnc2cc([N+](=O)[O-])ccc12)NCCc1ccc(Cl)cc1	77*	81	90	80	92	84
CCOC(=O)N1CCC(N2C(=O)c3ccccc3C2Nc2ccc(S(=O)(=O)N3CCOCC3)cc2)CC1 (stereo unspecified)	101	98	96	95	96	98
COc1ccc(OC)c(CN2CCN(Cc3cccc4ccccc34)CC2)c1	97	93	94	98	103	96
CSC1=N/C(=C\c2ccc(C)cc2)C(=O)S1	103	107	99	104	98	105
Cc1cc(C)n2nc(SCCOc3ccccc3)nc2n1	78*	82	88	83	93	84
Cc1cc(/C=c2\sc3nc4ccccc4n3c2=O)c(C)n1-c1ccc(C(=O)O)cc1	81	78*	76*	85	94	88
Cc1ccc(NC(=S)N(CCN2CCOCC2)Cc2cc3cc4c(cc3[nH]c2=O)OCO4)cc1	96	95	95	95	97	95
Cc1ccc(C(=O)COC(=O)c2ccc3c(c2)C(=O)N(c2cccc4ncccc24)C3=O)cc1	71*	77*	75*	71*	84	76*
CNC(=O)C(C)NS(=O)(=O)c1ccc(F)cc1 (stereo unspecified)	34*	37*	36*	36*	27*	40*
Cc1cccc(Cc2c(C)nc3nc(SCC(=O)O)nn3c2C)c1	72*	66*	68*	74*	89	78*
Cc1cc(NC(=O)CSc2nc3ccccc3c(=O)n2C2CCCC2)no1	104	102	101	102	103	100
CCOC(=O)c1cncc(C(=O)O)c1	107	107	102	103	101	106
CCCN(CCC)S(=O)(=O)c1ccc(C(=O)Nc2cc3oc4ccccc4c3cc2OC)cc1	97	100	97	95	96	98

High-throughput results from PubChem BioAssay.
